Test results from PubChem BioAssay (NCATS).
Where “and” joins values, the source holds several entries; their conditions need not be identical. Identical values can stand only once. Calls of active or inactive are those of the source. The call rests on the fitted dose curve; in most records, active means well fitted activation curve with a large enough effect; inconclusive means small, poorly fitted or top-dose-only effect; inactive means no such curve, though single readings can be large or run the other way.

target: Cytochrome P450 3A4 (Homo sapiens) (UniProt P08684); assay: qHTS Assay for Activators of Cytochrome P450 3A4 (AID 885); details: recombinant CYP3A4, Luciferin-PPXE luminescence, 60 min; series mostly up to 57.1 µM; further: nearly all actives have a fitted effect of over 65% in size
Protocol: NIH Molecular Libraries Screening Centers Network [MLSCN]
NIH Chemical Genomics Center [NCGC]
The P450 gene superfamily is involved in the metabolism and clearance of xenobiotics. This assay used human CYP3A4 to measure the dealkylation of luciferin-6' phenylpiperazinylyl (Luciferin-PPXE; […]) to luciferin. The luciferin is then measured by luminescence after the addition of a luciferase detection reagent. Luciferin-PPXE concentration in the assay was equal to its KM for CYP3A4. Inhibitors and some substrates limit the production of luciferin, and decrease measured luminescence; activators increase the production of luciferin and luminescence.
NCGC Assay Protocol Summary:
Two uL of enzyme and substrate mix (final concentrations: 20nM CYP3A4, 25uM Luciferin-PPXE, 200mM KPO4) were dispensed into a white, solid bottom 1536-well microtiter plate. 23nL of compound was transferred by a pin tool. The plate was incubated at RT for 10 min. Two uL of an NADPH regeneration solution (Promega supplied reagent) was dispensed and the reaction was allowed to continue for 60 min at RT. Then the reaction was stopped by reconstituted luciferin detection buffer. After another 20 min of incubation the plate was read on the ViewLux (Perkin Elmer) at 60 sec exposure and 2x2 binning. This protocol was carried out with Promega-Glo reagents and further information can be found at http://www.promega.com/tbs/tb325/tb325.pdf. Data were normalized to the to AC100 inhibition (57 uM ketoconazole).
Keywords: P450, CYP2D6, Luciferase, MLSMR, MLSCN, NIH Roadmap, qHTS, NCGC

Cytochrome P450 3A4 (Homo sapiens), sequence (P08684 whole entry, looked up): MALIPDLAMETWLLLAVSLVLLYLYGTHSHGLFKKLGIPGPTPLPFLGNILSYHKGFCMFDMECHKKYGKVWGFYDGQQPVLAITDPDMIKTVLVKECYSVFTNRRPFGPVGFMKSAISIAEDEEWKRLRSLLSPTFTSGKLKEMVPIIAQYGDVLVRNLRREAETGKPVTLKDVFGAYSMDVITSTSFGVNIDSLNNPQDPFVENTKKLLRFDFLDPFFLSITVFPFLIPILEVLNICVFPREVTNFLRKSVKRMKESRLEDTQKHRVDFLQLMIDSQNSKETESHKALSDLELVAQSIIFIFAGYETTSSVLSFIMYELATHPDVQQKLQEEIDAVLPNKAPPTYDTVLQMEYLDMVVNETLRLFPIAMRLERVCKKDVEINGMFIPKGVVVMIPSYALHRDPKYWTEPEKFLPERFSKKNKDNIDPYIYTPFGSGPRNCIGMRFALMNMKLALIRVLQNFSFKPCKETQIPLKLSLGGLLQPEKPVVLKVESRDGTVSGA

Activity change, positive = activation, inactive:
C#CCCCO/N=C1/C[C@@H](O)[C@@H](O)[C@@H]2[C@H]3C(=O)N(c4ccc(F)cc4F)C(=O)[C@@H]3CC[C@H]12 -60.2% [at 11.4 µM]
COC(=O)C(/C=C/C(C)Cc1cc(Br)cc(OCc2ccccc2)c1OC)OCc1ccccc1 (stereo not given) -50.4% [at 11.4 µM]
CC(C)=CCC/C(C)=C/C=C/C1=CC2(C)CC1(C)C(/C=C(\C)CCC=C(C)C)CC2=O (stereo not given) -35% [at 11.4 µM]
CCCNC(=O)OC[C@H]1O[C@@H](CCO/N=C\[C@@H](NS(=O)(=O)c2ccc(C)cc2)[C@H](C)/C=C\CC(=O)OC)C=C[C@@H]1Oc1ccc(OC)cc1 -106% [at 11.4 µM]
O=C(NCCC[N+]1=CC=N[C@H]1c1ccccc1)N1CCCc2nc(-c3ccc(Br)cc3)ccc21 -35.8% [at 11.4 µM]
COc1ccc(COC(=O)N/N=C2/C[C@@H](O)[C@@H](O)[C@@H]3[C@@H]4C(=O)N(C(C)(C)C)C(=O)[C@H]4CC[C@H]23)cc1 -30.7% [at 11.4 µM]
COC(=O)[C@@H]1CC[C@H](C)[C@@H](c2ccc(C)cc2)N1C(=O)c1ccc(/C=N\OC[C@@H](O)COCc2ccco2)cc1 -58.1% [at 11.4 µM]
COc1ccc(O[C@H]2C=C[C@@H](c3ccccc3)O[C@H]2CO/N=C2/[C@H]3O[C@@H]3[C@@H](O)[C@H]3[C@H]2CCn2c(=O)n(-c4ccccc4)c(=O)n23)cc1 -86.5% [at 11.4 µM]
O=C1[C@H]2[C@H]3[C@H](O)[C@H](O)C/C(=N/OC[C@@H](O)COCc4ccco4)[C@H]3CC[C@@H]2C(=O)N1C1CCCCC1 -43.8% [at 11.4 µM]
CO[C@H]1COC(=O)C/C=C\[C@H](C)[C@@H](NS(=O)(=O)c2ccc(C)cc2)COC(=O)C/C=C\[C@@H]1C -67.8% [at 11.4 µM] and -95.2% [at 11.4 µM]
C/C(CCC(=O)OC[C@@H]1O[C@H](C#Cc2ccccc2)C=C[C@@H]1Oc1ccc(C)cc1)=N/OC[C@@H](O)COCc1ccco1 -90.6% [at 11.4 µM]
CO[C@H]1COC(=O)C/C=C\[C@H](C)[C@H](OC)COC(=O)[C@@H](C)COC(=O)C/C=C\[C@@H]1C -30.8% [at 11.4 µM] and -38.4% [at 11.4 µM]
CCc1cc2c(nc1CC)CCN(CC/C(C)=N/OC[C@@H](O)[C@@H]1O[C@@H]3OC(C)(C)O[C@@H]3[C@H]1O)C2 -30.5% [at 11.4 µM]
CCOC(c1cc(OC)cc([N+](=O)[O-])c1OC)C(C)C(OC)[C@@H](C)/C=C/CC(=O)OC (stereo not given in full) -78.6% [at 11.4 µM]
C/C(CCC(=O)OC[C@@H]1O[C@H](C#Cc2ccccc2)C=C[C@@H]1Oc1ccc(C)cc1)=N/OC[C@@H](O)[C@H]1O[C@H]2OC(C)(C)O[C@H]2[C@@H]1O -117% [at 11.4 µM]
COc1ccc(O[C@H]2C=C[C@@H](c3ccccc3)O[C@H]2COC(=O)CC/C(C)=N\O[C@@H](C)CN2CCCc3nc(C)c(C)cc32)cc1 -97% [at 11.4 µM]

Potency, inactive:
CCCCCCN(C(=O)CCCCCN1C(=O)NC(c2ccc(-c3ccccc3)cc2)C(C(=O)OCc2ccccc2)=C1C)C(C(=O)NCCCC)c1ccc(OCC(=O)O)c(C(=O)O)c1 (stereo not given)
CCC1=C2CC[C@H]3C(=O)N(CC(=O)OC)C(=O)[C@H]3[C@H]2[C@@]2(C)C(=NCCc3c[nH]c4ccccc34)OC(=O)N2C1=O
CCC1=C2CC[C@H]3C(=O)N(C)C(=O)[C@H]3[C@H]2[C@@]2(C)C(=NCc3ccccc3)OC(=O)N2C1=O
CN1C[C@@H]2C(c3ccc(Cl)nc3)C3(c4ccccc4)CC2(C3)[C@H]1c1ccccc1 (stereo not given in full)
CCC1=C2CC[C@H]3C(=O)NC(=O)[C@H]3[C@H]2[C@@]2(Cc3ccccc3)C(=NCc3ccccc3)OC(=O)N2C1=O
COC(=O)c1ccc(C(NC(=O)OCc2ccccc2)/C(F)=C/[C@@H](C)C(=O)NCCc2c[nH]c3ccc(OC)cc23)cc1 (stereo not given in full)
COC(=O)CC1C(C)(C)C(=O)C2CC3C4=CC(=O)OC(c5ccoc5)[C@]4(C)CCC3[C@@]1(C)C2=O (stereo not given in full)
CCC1=C2CC[C@H]3C(=O)N(CC)C(=O)[C@H]3[C@H]2[C@@]2(Cc3ccccc3)C(=NCC3CC3)OC(=O)N2C1=O
COC(=O)[C@@H]1C[C@@H]2CC[C@@H](O)C[C@@H]2N1Cc1ccc(-c2ccccc2)cc1
COC(=O)N1[C@H](C)C=C[C@]1(Cc1ccccc1)C(=O)NCc1ccc(N(C)C)cc1
COC(=O)c1ccc(C23CC4(C2)[C@H](CN(CC2CCCCC2)[C@@H]4c2ccccc2)C3c2ccc(Cl)nc2)cc1 (stereo not given in full)
CC(C)CC1(C(=O)NCc2ccccn2)C=CCN1C(=O)c1ccccc1 (stereo not given)
COc1ccccc1-c1oc2ccccc2c(=O)c1O
COC(=O)[C@@H]1C[C@@]2(O)[C@@H](O)[C@@H](O)[C@@H](O)C[C@H]2N1CC(c1ccccc1)c1ccccc1
COC(=O)[C@@H]1C[C@@]1(C)[C@@H](NC(=O)OCc1ccccc1)c1ccccc1
Clc1ccc(C2[C@H]3CN(Cc4cccnc4)[C@H](c4ccccc4)C34CC2(c2ccccc2)C4)cn1 (stereo not given in full)
CCC1=C2CC[C@H]3C(=O)N(c4ccccc4)C(=O)[C@H]3[C@H]2[C@@]2(Cc3ccccc3)C(=NCCc3c[nH]c4ccccc34)OC(=O)N2C1=O
COC(=O)c1ccc(C(NC(=O)OCc2ccccc2)/C(=C/[C@@H](C)C(=O)N(C)Cc2cccnc2)c2cccnc2)cc1 (stereo not given in full)
CCCCCCN(C(=O)CCCCCN1C(=O)NC(c2ccc3ccccc3c2)C(C(=O)OCc2ccccc2)=C1C)C(C(=O)NCCCC)c1ccc(OCC(=O)OC)c(C(=O)OC)c1 (stereo not given)
COC(=O)c1ccc(C(NC(=O)OCc2ccccc2)/C(F)=C/[C@@H](C)C(=O)Nc2ccc(OC)cc2)cc1 (stereo not given in full)
COC(=O)[C@@]1(C)C=C[C@@H](Cc2ccccc2)N1C
C=CC(C1=CC(=O)C(OC)=CC1=O)c1ccc(OC)cc1 (stereo not given)
COC(=O)[C@@H]1C[C@@]2(O)[C@H](O)[C@H](O)[C@H](O)C[C@H]2N1Cc1ccc(-c2ccccc2)cc1
CCC1=C2CC[C@H]3C(=O)N(C)C(=O)[C@H]3[C@H]2[C@@]2(Cc3ccccc3)C(=NCCOC)OC(=O)N2C1=O
